Source: PubChem BioAssay (National Center for Advancing Translational Sciences (NCATS))
Only some compounds are listed: those with a hit (about 12% of all), similar ones and a draw of the others.
HP1b chromo inh = blocks HP1-beta chromodomain binding to methylated histone tails; AlphaScreen HP1-beta / biotin-H3K9me3 peptide binding; P83916; AID 540317; Potency, µM (series often up to 114 µM), for the others: at the highest dose activity change, negative = inhibition, hits mostly inhibitors; 0.56% of 390,000 active; also: nearly all actives have a fitted effect of over 70% in size
Target sequence (P83916 whole entry, looked up): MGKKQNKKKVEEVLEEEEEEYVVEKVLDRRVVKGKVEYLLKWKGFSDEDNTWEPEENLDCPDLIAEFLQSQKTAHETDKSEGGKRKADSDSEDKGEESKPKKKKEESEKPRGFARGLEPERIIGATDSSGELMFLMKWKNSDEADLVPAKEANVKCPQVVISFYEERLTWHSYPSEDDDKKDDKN
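Compound inhibition of the preformed complex between 50 nM HP1-beta and 50 nM biotinylated H3K9me3 peptide was read by AlphaScreen. Buffer was PBS pH 7.4 with 0.01% Tween-20. Incubations ran 30 min at room temperature, with 10 ug/mL donor/acceptor beads.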
BAZ2B block = BAZ2B (human) inhibition. AID 504333. Potency, µM (titrated, usually from 114 µM), inactives show at the highest dose activity change, negative = inhibition, actives largely listed as inhibitors. Q9UIF8. AlphaScreen BAZ2B-H3K14Ac peptide displacement. 4.4% of 360,000 active; also: % is scaled to controls: 0 for no effect and ±100 for the full control effect; nearly all actives have a fitted effect of over 60% in size
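Protein-peptide AlphaScreen: BAZ2B 50 nM, b-H3K14Ac 50 nM, 1x PBS pH 7.4 + 0.01% Tween-20. Preincubation 30 min RT; cpd 30 min RT (top 110 uM); beads 20 min RT, light-protected.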
G9a block = inhibitors of human histone lysine methyltransferase G9a; Q96KQ7; G9a H3K9 monomethylation, AlphaScreen, 2 h; Potency, µM (series often up to 102 µM), for the others: at the top dose activity, negative = inhibition, hits mostly inhibitors; 8.8% of 350,000 active; AID 504332; also: % is scaled to controls: 0 for no effect and ±100 for the full control effect; nearly all actives have a fitted effect of over 75% in size
Target sequence (Q96KQ7 913-1193 limits assumed): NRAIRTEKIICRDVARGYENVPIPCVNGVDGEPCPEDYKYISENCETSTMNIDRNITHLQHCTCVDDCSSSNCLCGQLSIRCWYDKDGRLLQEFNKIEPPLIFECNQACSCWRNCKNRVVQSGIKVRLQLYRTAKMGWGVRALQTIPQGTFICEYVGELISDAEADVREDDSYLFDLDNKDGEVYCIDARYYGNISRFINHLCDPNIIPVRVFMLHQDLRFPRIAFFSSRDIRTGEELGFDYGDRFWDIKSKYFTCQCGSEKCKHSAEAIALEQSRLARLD
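Quantitative HTS format: methyltransferase activity on a biotin-tagged H3K9 peptide is measured by AlphaScreen, using a rabbit anti-monomethyl-H3K9 antibody with streptavidin donor and anti-IgG acceptor beads. Final levels are 20 nM enzyme, 500 nM peptide, 20 uM SAM; 2 h RT.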
JMJD2A Tudor = inhibitors of human JMJD2A Tudor domain; O75164; AlphaScreen JMJD2A-Tudor / H3K4me3 peptide binding; Potency, µM (doses to about 114 µM), for inactives: at the highest dose activity change, negative = inhibition, actives largely listed as inhibitors; 4.4% of 390,000 active; AID 504339; also: % is scaled to controls: 0 for no effect and ±100 for the full control effect; nearly all actives have a fitted effect of over 50% in size
Sfp PPTase inh = blocks B. subtilis Sfp PPTase activity; Q9F4F7; Biochemical Sfp PPTase activity, qHTS; Potency, µM, for inactives: largest response in the series, negative = inhibition, usual class: inhibitors; 3.5% of 310,000 active; AID 1490;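 also: the enzyme is Sfp with the accession as filed and its product quenches rhodamine fluorescence; 0% = enzyme reaction without inhibitor and -100% = no enzyme wells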
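Reaction rates are the 30-min fluorescence difference (ex 525, em 598 nm) in wells containing 15 nM Sfp, 5 uM rhodamine-CoA and 12.5 uM BHQ-2-YbbR at pH 7.6 with 10 mM MgCl2.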
Numbers without * were called inactive; ? = inconclusive; · = no result given; [ ] = remark or other dose. Calls follow the shape of the dose curve; as a rule, active = well fitted curve in the direction sought with a large enough effect; inconclusive = small, poorly fitted or top-dose-only effect, or another doubt; inactive = no such curve, though single readings can be large; an effect the other way counts as inactive or inconclusive. Potency is read from the fitted curve at half-maximal effect.

SMILES	HP1b chromo inh	BAZ2B block	G9a block	JMJD2A Tudor	Sfp PPTase inh
C=CCOc1ccc(CNn2cn[nH]c2=S)cc1OC	24.0%	-0.5%	3.16µM*	22.4µM*	-15.2%
O=C(N/N=C/c1cc(Cl)cc([N+](=O)[O-])c1O)c1ccc2c(c1)OCO2	-4.1%	35.5µM*	?	79.4µM*	21.5%
Cc1ccc(-c2nc3nc4ccccc4nc3n2Cc2ccco2)cc1	10.4%	5.1%	?	-22.6%	?
COc1ccc(-c2nc(SC(C)C(=O)NCC3CCCO3)n[nH]2)cc1 (centres undefined)	20.1%	-8.8%	15.8µM*	-14.5%	·
Nc1nc(-c2ccc3c(c2)OCCO3)c(CC(=O)O)s1	19.3%	-30.9%	·	-19.3%	-20.3%
CSc1nc(NCCCN(C)C)c2c3c(sc2n1)CN(C)CC3	·	-5.7%	50.1µM*	·	6.9%
O=C(NC(=S)Nc1nc2c(s1)CSc1ccccc1-2)c1ccccc1	-18.5%	?	3.55µM*	-30.6%	44.7µM*
CCN(CC)c1ccc(NC(=S)NC(=O)Cc2ccccc2)cc1	?	11.2µM*	7.94µM*	25.1µM*	8.1%
C#CCOCCOCCOCCNc1nc(N2CCN(C(=O)[C@H](CCC(=O)O)n3cc(C(N)Cc4ccc(O)cc4)nn3)CC2)nc(N2CCN(C(=O)[C@H](CCC(=O)O)n3cc(C(N)[C@H](C)CC)nn3)CC2)n1 (some centres undefined)	21.1%	39.8µM*	-127.2%[59 µM]	25.1µM*	-28.2%
CCOC(=O)C1CCCN(Cc2cc(OC)c(O)c(OC)c2)C1 (centres undefined)	-53.7%	?	?	2.24µM*	-3.7%
CCC(=O)N1CCN(c2ccc(OC)cc2[N+](=O)[O-])CC1	4.2%	-1.4%	-7.7%[59 µM]	-15.9%	8.8%
COc1cc(CNn2c(C)n[nH]c2=S)cc(Cl)c1OCc1ccccc1	7.4%	-34.7%	?	-22.0%	-16.0%
CCN(CC)c1ccc(/C=N/N2CCN(Cc3ccccc3Cl)CC2)cc1	?	7.08µM*	8.91µM*	17.8µM*	-8.2%
CCOc1ccc(OCC(=O)OCn2c(SC)nnc(C)c2=O)cc1	40.1%	4.8%	?	8.2%[57.1 µM]	7.9%
COc1cccc(N2CCN(c3ccc4nnc(CCC(=O)Nc5cccc(C(C)=O)c5)n4n3)CC2)c1	6.8%	-10.5%	10.5%[59 µM]	15.8µM*	8.4%
C#CCOCCOCCOCCNc1nc(N2CCN(C(=O)[C@H]([C@@H](C)CC)n3cc([C@@H](N)CC(C)C)nn3)CC2)nc(N2CCN(C(=O)[C@H](Cc3ccc(O)cc3)n3cc([C@@H](N)C(C)CC)nn3)CC2)n1 (some centres undefined)	12.3%	79.4µM*	6.3%[12.7 µM]	?	2.9%
S=C(Nc1ccccc1)N1CCc2ccccc21	11.1%	-6.2%	19.0%[0.501 µM]	-24.7%	4.6%
Cn1nc(N)nc1N1CCN(c2ccc(F)cc2)CC1	-6.3%	-1.4%	-6.1%	-4.1%	17.7%
O=C1CCC(=O)N1CNc1ccc(Oc2ccccc2)cc1	1.8%	?	?	?	10.7%
O=c1[nH][nH]c(=O)c2c(NS(=O)(=O)c3ccccc3)cccc12	-18.3%	-2.2%	-5.6%[59 µM]	44.7µM*	8.7%
CCOC(=O)c1ccc2c(c1)n(CC)c(/C=C/Nc1ccccc1)[n+]2CC	41.4%	-34.4%	7.5%[0.501 µM]	-16.6%	-0.1%
N/C(=N\OC(=O)c1ccc(Cl)cc1[N+](=O)[O-])c1ccccn1	13.5%	-13.2%	·	?	15.6%
O=S(=O)(Nc1nc2ccccc2nc1Cl)c1ccccc1C(F)(F)F	14.7%	-8.0%	70.8µM*	-12.3%	3.1%
COc1ccccc1/C=N/NC(=O)c1cc2c(ccc3ccccc32)o1	19.1%	-2.3%	17.9%	-3.4%	-1.5%
Cc1cc(C)c2sc(N(CCN(C)C)C(=O)c3ccc4ccccc4c3)nc2c1	-26.1%[57 µM]	?	35.5µM*	22.4µM*	-29.9%
Cc1nc(SCC(=O)NCc2ccco2)c2c3c(sc2n1)CCCC3	-0.1%	-39.0%	-21.8%[59 µM]	-20.0%	?
CC(=O)c1ccc(OCC(=O)Nc2c(C)nn(-c3ccccc3)c2C)cc1	9.4%	3.6%	?	2.1%	·
Cc1cc(NC(=O)CSCC(=O)OC(C)C(=O)c2cc(C)c(C)cc2C)no1 (centres undefined)	36.7%	9.2%	-23.8%	-9.6%	·
